# According to ChEMBL document CHEMBL3988442, “University of Dundee, Small-Polar-MMV Screening Library” (2021):
# Several values for one entry are separate records, joined by “and”; a condition that tells them apart may be missing. Equal entries are not always repeated. For some of these results: Entries with a potency or affinity are not part of this list.
# Assays:
# [1] = biological target: T1, Methionyl-tRNA synthetase, putative (Leishmania donovani (strain BPK282A1)) (UniProt E9BF75); assay: Leishmania donovani Methionine tRNA synthetase (LdMetRS):v7. Dose response assay; format: functional; design: conc 80 nM, time 150 minutes
# T1 sequence (whole entry): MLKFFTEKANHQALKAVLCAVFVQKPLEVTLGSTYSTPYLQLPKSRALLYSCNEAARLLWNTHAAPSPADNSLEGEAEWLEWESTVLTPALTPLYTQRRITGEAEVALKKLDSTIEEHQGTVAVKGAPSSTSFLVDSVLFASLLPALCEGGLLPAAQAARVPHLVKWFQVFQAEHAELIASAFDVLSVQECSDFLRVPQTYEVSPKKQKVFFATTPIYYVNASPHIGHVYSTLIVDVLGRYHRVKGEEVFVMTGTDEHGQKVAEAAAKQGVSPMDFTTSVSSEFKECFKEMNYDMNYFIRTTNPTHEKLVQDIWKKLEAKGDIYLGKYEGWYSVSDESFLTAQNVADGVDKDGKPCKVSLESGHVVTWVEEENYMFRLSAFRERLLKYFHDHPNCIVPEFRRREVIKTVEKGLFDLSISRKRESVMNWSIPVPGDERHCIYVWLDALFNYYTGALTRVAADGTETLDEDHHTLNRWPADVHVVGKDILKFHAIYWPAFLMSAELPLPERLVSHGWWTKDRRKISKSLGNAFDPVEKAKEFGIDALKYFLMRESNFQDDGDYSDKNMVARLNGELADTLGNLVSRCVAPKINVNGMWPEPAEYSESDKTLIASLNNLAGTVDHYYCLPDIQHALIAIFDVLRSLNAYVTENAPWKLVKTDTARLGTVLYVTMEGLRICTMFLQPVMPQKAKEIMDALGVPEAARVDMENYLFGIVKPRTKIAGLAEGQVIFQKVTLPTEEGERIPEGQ
# [2] = biological target: Protein translocase subunit SecA (Escherichia coli (strain K12)) (UniProt P10408); assay: Assay to Identify E. coli SecA ATPase Inhibitors; format: functional; design: scale not given: direction of the effect not stated beside the values; conditions: 30 µM
# Chain of Protein translocase subunit SecA (Escherichia coli (strain K12)) (P10408 whole entry): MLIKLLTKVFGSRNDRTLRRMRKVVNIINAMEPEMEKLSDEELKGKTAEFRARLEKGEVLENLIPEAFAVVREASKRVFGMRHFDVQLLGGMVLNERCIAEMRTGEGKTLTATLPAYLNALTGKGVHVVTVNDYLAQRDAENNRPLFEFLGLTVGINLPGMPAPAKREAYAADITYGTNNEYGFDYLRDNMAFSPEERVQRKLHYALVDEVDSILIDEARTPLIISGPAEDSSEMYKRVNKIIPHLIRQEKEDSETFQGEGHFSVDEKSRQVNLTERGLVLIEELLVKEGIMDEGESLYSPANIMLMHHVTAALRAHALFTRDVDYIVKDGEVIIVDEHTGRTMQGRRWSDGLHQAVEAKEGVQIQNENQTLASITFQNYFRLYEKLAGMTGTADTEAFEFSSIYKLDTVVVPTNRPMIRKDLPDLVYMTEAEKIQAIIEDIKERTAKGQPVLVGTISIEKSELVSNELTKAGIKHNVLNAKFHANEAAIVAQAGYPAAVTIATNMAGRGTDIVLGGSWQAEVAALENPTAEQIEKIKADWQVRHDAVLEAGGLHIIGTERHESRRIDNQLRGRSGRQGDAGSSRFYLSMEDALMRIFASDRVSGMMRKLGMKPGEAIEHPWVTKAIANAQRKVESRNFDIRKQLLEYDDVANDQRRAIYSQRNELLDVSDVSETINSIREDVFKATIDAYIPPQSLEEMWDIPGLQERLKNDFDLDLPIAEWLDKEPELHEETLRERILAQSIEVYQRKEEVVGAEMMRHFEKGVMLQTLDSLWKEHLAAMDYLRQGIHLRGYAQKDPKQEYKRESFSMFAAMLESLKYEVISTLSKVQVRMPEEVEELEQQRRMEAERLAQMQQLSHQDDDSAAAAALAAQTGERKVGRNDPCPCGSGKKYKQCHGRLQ
# [3] = biological target: T2, Ubiquitin-activating enzyme e1, putative (Leishmania donovani (strain BPK282A1)) (UniProt E9BSI1); assay: Leishmania donovani Ubiquitin Activating Enzyme (LdE1); format: functional; design: scale not given: direction of the effect not stated beside the values; conditions: 30 µM
# T2 sequence (whole entry): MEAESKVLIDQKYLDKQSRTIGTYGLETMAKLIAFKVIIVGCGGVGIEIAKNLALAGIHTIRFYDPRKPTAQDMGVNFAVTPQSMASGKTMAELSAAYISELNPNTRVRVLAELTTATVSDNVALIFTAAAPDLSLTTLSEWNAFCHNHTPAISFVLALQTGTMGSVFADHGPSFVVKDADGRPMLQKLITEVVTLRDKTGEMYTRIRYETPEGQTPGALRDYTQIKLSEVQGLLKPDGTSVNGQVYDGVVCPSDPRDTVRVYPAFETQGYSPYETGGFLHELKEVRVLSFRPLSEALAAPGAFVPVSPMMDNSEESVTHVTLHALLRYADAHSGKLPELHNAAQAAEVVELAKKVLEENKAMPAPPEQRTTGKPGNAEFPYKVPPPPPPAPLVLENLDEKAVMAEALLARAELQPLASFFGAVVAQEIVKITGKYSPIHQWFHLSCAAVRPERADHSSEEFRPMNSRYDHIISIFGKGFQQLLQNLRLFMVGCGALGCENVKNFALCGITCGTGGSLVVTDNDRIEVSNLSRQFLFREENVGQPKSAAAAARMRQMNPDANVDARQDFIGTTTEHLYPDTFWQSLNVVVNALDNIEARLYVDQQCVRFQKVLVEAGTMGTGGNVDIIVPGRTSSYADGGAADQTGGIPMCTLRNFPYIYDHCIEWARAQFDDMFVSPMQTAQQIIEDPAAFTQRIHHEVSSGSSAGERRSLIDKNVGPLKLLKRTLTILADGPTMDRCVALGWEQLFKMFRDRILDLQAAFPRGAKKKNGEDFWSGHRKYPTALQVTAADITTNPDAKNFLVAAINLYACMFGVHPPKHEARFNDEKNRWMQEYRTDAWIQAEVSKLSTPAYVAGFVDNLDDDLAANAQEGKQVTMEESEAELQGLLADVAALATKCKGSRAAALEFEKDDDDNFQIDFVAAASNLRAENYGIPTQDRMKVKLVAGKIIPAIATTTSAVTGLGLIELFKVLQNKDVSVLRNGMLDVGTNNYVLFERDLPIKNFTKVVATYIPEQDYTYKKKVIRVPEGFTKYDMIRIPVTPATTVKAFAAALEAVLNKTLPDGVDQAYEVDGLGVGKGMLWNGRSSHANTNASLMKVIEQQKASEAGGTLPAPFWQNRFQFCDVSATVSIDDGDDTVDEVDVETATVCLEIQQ
# [4] = biological target: AMP-activated protein kinase, AMPK (Homo sapiens) (UniProt P54646+O43741+P54619+Q9UGJ0+Q9Y478+Q13131+Q9UGI9); assay: AMP-dependent Kinase enzyme assay. An in vitro enzyme assay that detects ADP turnover that is directly proportional to AMPK activity. This uses naive AMPK that is activated during the assay with MK-8722; format: functional; design: scale not given: direction of the effect not stated beside the values; conditions: 30 µM
# [5] = biological target: Sialic acid-binding Ig-like lectin 9 (Homo sapiens) (UniProt Q9Y336); assay: Hs-Siglec9 ALPHAscreen SOP 20170721; design: scale not given: direction of the effect not stated beside the values; conditions: 10 µM
# Chain of Sialic acid-binding Ig-like lectin 9 (Homo sapiens) (Q9Y336 whole entry): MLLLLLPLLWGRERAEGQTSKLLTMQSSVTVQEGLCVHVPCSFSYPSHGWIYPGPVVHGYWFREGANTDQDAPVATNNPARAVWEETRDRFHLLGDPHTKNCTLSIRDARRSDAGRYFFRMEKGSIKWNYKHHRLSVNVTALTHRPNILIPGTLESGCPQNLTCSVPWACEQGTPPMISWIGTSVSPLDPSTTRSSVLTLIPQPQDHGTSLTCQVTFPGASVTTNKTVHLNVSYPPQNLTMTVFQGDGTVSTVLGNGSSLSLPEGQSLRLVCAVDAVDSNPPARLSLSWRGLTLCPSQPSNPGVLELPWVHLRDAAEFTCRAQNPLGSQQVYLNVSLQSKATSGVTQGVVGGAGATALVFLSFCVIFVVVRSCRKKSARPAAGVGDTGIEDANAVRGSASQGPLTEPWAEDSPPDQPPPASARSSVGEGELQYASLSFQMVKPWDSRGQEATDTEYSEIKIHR
# Trypanosoma cruzi = assay: Trypanosoma cruzi phosphomannomutase and mannose-1-phosphate guanylyltransferase assay; format: functional; design: scale not given: direction of the effect not stated beside the values; conditions: 10 µM
# [6] = biological target: T3, Arginase-2, mitochondrial (Homo sapiens) (UniProt P78540); assay: in vitro enzyme assay to detect the production of urea directly proportional to the activity of Arginase II; format: functional; design: scale not given: in the data most compounds retested in dose-response had high values; conditions: 33.3 µM
# T3 sequence (whole entry): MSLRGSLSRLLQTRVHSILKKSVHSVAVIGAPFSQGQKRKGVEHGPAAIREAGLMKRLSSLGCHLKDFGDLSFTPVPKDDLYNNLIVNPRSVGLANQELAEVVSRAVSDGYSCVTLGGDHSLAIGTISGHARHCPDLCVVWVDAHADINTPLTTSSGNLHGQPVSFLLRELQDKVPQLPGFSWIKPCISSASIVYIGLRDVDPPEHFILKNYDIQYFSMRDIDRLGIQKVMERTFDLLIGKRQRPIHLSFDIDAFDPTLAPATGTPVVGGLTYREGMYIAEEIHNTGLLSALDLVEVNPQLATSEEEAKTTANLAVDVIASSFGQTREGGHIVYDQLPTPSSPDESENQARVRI
# [7] = biological target: T4, Proteasome subunit beta (Trypanosoma cruzi) (UniProt O96673); assay: Trypanosoma cruzi proteasome chymotrypsin-like activity (TcProtChymo) assay.; format: functional; design: scale not given: in the data most compounds retested in dose-response had high values; conditions: 9.37 µM
# T4 sequence (whole entry): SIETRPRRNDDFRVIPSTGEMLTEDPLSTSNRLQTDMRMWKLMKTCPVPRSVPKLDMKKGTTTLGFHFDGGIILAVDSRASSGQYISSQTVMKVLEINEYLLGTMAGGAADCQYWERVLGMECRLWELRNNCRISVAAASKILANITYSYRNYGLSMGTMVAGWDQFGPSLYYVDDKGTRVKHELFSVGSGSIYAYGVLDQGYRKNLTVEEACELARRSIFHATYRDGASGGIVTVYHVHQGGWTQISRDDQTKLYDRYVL
# N/A = assay: Trypanosoma cruzi proteasome luciferase counter-screen; format: functional; design: scale not given: direction of the effect not stated beside the values; conditions: 9.37 µM
# Homo sapiens = species: Homo sapiens; assay: To identify inhibition of the IFN signalling (Jak-Stat) pathway via expression of an eGFP reporter gene under the control of an IFN-stimulated response element (ISRE) containing MxA promoter.; format: functional; design: scale not given: direction of the effect not stated beside the values; conditions: 30 µM
# [8] = biological target: T5, Tyrosyl-tRNA synthetase, putative (Trypanosoma cruzi (strain CL Brener)) (UniProt Q4DSP6); assay: Trypanosoma cruzi tyrosyl tRNA synthetase (TcYRS) _High Tyrosine SOP; format: functional; design: scale not given: in the data most compounds retested in dose-response had high values; conditions: 30 µM
# T5 sequence (whole entry): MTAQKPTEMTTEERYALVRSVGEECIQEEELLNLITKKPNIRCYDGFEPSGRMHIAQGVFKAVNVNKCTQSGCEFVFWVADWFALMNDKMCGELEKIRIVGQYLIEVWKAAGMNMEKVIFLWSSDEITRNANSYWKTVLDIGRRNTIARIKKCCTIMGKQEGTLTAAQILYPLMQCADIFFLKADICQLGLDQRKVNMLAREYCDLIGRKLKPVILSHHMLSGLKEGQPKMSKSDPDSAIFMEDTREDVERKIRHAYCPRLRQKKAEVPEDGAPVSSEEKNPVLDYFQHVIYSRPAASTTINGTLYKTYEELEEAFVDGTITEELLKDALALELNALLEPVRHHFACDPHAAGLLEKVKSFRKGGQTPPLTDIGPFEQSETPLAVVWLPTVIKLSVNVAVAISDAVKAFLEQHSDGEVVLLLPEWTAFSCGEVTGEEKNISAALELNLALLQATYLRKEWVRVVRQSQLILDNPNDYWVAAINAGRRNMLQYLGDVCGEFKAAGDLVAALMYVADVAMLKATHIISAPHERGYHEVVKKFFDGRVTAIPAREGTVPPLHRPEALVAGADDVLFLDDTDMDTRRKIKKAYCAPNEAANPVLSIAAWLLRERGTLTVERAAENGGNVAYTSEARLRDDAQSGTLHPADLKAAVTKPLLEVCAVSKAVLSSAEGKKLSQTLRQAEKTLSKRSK
# [9] = biological target: T5, Tyrosyl-tRNA synthetase, putative (Trypanosoma cruzi (strain CL Brener)); assay: Trypanosoma cruzi tyrosyl tRNA synthetase (TcYRS) SOP; format: functional; design: scale not given: direction of the effect not stated beside the values; conditions: 30 µM
# [10] = biological target: Chromo domain-containing protein 1 (Saccharomyces cerevisiae (strain ATCC 204508 / S288c) (Baker's yeast)) (UniProt P32657); assay: ScCHD-1 Enzyme Inhibition Assay; format: functional; design: scale not given: in the data most compounds retested in dose-response had high values; conditions: 30 µM
# Chain of Chromo domain-containing protein 1 (Saccharomyces cerevisiae (strain ATCC 204508 / S288c) (Baker's yeast)) (P32657 whole entry, the tested form may be a part): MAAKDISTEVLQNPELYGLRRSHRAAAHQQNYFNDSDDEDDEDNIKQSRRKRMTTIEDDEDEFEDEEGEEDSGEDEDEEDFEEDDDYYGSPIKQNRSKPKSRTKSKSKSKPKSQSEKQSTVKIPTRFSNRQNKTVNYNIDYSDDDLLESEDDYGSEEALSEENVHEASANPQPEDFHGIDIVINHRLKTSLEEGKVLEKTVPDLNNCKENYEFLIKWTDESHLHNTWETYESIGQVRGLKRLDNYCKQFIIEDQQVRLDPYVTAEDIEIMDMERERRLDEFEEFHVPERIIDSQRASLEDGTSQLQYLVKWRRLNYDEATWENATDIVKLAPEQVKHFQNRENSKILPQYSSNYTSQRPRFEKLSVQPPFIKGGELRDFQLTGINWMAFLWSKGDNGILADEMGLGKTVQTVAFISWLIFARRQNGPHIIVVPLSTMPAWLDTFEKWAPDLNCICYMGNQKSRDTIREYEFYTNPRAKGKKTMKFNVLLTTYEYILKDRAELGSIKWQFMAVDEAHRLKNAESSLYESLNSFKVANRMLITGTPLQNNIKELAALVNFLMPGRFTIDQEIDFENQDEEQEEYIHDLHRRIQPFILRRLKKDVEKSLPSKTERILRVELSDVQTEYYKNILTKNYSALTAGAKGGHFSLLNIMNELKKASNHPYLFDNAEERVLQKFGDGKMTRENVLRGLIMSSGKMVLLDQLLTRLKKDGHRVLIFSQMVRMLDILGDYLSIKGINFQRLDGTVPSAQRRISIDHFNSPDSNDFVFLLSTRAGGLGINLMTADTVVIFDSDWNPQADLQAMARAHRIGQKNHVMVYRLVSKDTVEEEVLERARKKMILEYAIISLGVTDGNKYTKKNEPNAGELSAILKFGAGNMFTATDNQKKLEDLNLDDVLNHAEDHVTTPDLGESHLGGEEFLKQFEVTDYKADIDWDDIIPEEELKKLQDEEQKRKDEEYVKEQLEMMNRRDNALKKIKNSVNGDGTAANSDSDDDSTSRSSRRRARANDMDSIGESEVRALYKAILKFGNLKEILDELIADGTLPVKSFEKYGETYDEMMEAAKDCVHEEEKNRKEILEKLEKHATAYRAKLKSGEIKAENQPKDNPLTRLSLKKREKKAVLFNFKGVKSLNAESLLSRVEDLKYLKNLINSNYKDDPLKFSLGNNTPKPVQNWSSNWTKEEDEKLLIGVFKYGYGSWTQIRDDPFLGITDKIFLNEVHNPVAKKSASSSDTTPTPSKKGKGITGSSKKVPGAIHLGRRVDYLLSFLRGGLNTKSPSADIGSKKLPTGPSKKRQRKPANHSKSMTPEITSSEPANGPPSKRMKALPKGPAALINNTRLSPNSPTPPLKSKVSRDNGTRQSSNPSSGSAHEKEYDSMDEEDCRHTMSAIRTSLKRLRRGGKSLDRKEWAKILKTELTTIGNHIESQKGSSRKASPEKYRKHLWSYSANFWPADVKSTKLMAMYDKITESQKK
smiles,measurement,setting,value
Oc1ccc(N(CCc2ccccc2)CCn2cncn2)cc1,PXC50,"[1]; BOTTOM 3.490457709, HILLSLOPE 3.448426001, MAX_EFFECT 80.53691275, TOP 87.69859371",4.3
same,PXC50,"[1]; BOTTOM 4.951266088, HILLSLOPE 3.910237354, MAX_EFFECT 63.19444444, TOP 100.0",4.05
same,PXC50,[1]; MAX_EFFECT 6.53907496,< 4
same,PXC50,[1]; MAX_EFFECT 12.85988484,< 4
same,PXC50,[1]; MAX_EFFECT 66.72443674,< 4
CN1CCc2nc(C3CCN(C(=O)CCC4CCCC4)CC3)ncc2C1,PXC50,"[1]; BOTTOM 0.534632588, HILLSLOPE 1.255840154, MAX_EFFECT 60.86956522, TOP 100.0",4.14
same,PXC50,"[1]; BOTTOM 3.083112022, HILLSLOPE 1.565152708, MAX_EFFECT 54.7024952, TOP 100.0",4.03
same,PXC50,"[1]; BOTTOM -8.837281555, HILLSLOPE 1.047429208, MAX_EFFECT 57.34767025, TOP 100.0",4.14
same,PXC50,"[1]; BOTTOM -19.84781307, HILLSLOPE 1.359990695, MAX_EFFECT 58.41584158, TOP 100.0",4.22
same,PXC50,[1]; MAX_EFFECT 38.75598086,< 4
same,Percent Effect,[2],-2.07%
same,Percent Effect,[3],26.7%
same,Percent Effect,[4],7.92%
same,Percent Effect,[5],-1.28%
same,Percent Effect,Trypanosoma cruzi,5.51%
same,Percent Effect,[6],-2.1%
same,Percent Effect,[7],27.3% and 36.4% and 44%
same,Percent Effect,N/A,6.68% and 6.76%
same,Percent Effect,Homo sapiens,23.7%
same,Percent Effect,[8],44.7%
same,Percent Effect,[9],34.6%
same,Percent Effect,[10],-8.54%
